Screening results from PubChem BioAssay.
The list is not random: actives were taken first. Their share in the collection is about 4.8%.
NF-kB neuron act = NF-kB expression increase, human neuronal cells. NF-kB reporter expression; hits give high values. fold change at 12.5 µM. hit rate 1.6% among 190,000; in the data active = fold change above about 3.3
APP 5UTR inh = APP translation inhibition; AID 1285; hit rate 0.82% among 190,000; SH-SY5Y APP 5'UTR-luciferase reporter, luminescence; inhibition, % at 2 µM;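 active = inhibition above a set limit, derived from the sample mean plus 3 SD, cut at about 45% in these data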
APP 5'UTR act = activates APP 5'UTR luciferase reporter. SH-SY5Y APP 5'UTR luciferase reporter, luminescence; zero percent = DMSO vehicle wells. activation, % at 2 µM. hit rate 1% among 190,000;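 active = activation above a set limit, based on mean plus 3 SD of controls, cut at about 140% in these data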
Wee1 degr inh = blocks degradation of human Wee1 kinase | P30291 | HeLa Luc-Wee1K328M stability, luciferase luminescence; 100% = proteasome inhibitor MG132 effect | reporter increase, % at 5 µM | hit rate 1.2% among 220,000 | AID 1321;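 active = activation above the mean of all tested compounds plus 3 SD, set per screening run, cut at about 8.8% in these data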;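 also: cells exposed to compound for 20 h before luminescence read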
Target sequence (P30291 whole entry K328M): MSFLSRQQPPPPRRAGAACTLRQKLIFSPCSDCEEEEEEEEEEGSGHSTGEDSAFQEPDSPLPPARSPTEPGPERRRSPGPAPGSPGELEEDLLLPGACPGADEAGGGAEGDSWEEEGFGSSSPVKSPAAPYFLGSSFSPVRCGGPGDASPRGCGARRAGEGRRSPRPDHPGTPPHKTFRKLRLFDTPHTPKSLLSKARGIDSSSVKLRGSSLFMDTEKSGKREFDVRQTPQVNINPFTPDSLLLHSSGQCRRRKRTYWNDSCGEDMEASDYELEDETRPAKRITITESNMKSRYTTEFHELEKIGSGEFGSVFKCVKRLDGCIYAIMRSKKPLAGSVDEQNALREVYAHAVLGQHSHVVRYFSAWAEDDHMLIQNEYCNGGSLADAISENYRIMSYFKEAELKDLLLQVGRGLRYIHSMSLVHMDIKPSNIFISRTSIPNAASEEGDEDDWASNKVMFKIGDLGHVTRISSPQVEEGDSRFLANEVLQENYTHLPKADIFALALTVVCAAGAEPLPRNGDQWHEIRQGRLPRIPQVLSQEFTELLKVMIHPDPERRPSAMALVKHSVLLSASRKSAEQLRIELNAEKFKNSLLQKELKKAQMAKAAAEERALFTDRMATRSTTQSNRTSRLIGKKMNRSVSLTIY
Hsp70 activator = Hsp70 transcriptional activation, primary screen | HeLa Hsp70 promoter luciferase reporter, luminescence; scaled: vehicle 0, proteasome-inhibitor control 100% | activation, % at 10 µM | hit rate 0.04% among 200,000;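 active = activation above the mean across all tested compounds plus 3 SD, cutoff set per campaign, cut at about 5.5% in these data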
STAT1 activator = activators of IFN-gamma induced STAT1 signaling; hit rate 2.6% among 200,000; NIH 3T3 STAT1-luciferase reporter, luminescence; 100% = IFN-gamma alone, no compound; activation (% of control), % at 5.5 µM;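 active = activation above the screen-wide mean activation plus 3 SD, cut at about 130% in these data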
Large screens that a line does not name were inactive.

CC1=CCC2C(=O)N(c3ccc(Br)cc3C)C(=O)C2C1 (configuration not stated)	none
Cn1cc([N+](=O)[O-])c(C(=O)Nc2cc(Oc3cccnc3)cc([N+](=O)[O-])c2)n1	APP 5UTR inh 96.5
Cc1occc1C(=O)Nc1ccc(Br)cc1F	STAT1 activator 129.9
C/C(=N\NC(=O)C(c1ccccc1)c1ccccc1)c1ccccn1	APP 5UTR inh 69.0
COCCn1c(C)cc(C(=O)CSc2nc(C)c(C)c(C)n2)c1C	none
Cc1ccc(COc2ccc(C)nc2[N+](=O)[O-])cc1	Wee1 degr inh 8.8 (no result: NF-kB neuron act, APP 5UTR inh, APP 5'UTR act, Hsp70 activator, STAT1 activator)
CCN(CC(O)Cn1c2ccccc2c2ccccc21)S(=O)(=O)c1ccc(C)cc1 (configuration not stated)	none
CCCCOC(=O)NC(NCC(O)c1ccccc1)(C(F)(F)F)C(F)(F)F (configuration not stated)	none
CN(C)c1ccc(/C=C2\CCCCC2=O)cc1	NF-kB neuron act 4.2, APP 5'UTR act 160
Cc1csc2c(N3CCN(S(=O)(=O)c4ccc(Cl)cc4)CC3)ncnc12	none (no result: NF-kB neuron act, APP 5UTR inh, APP 5'UTR act, Hsp70 activator, STAT1 activator)
O=[N+]([O-])c1cc(-c2n[nH]c(-c3ccccc3)n2)cc([N+](=O)[O-])c1	none
COc1ccccc1NC(=O)c1c(N=Cc2c(O)ccc3ccccc23)cnn1C	Wee1 degr inh 9.0 (no result: NF-kB neuron act, APP 5UTR inh, APP 5'UTR act, Hsp70 activator, STAT1 activator)
O=C(/C=C/Sc1ccccc1)c1ccc(Cl)cc1	NF-kB neuron act 6.25
Cc1cc(C(=O)O)c(C)n1-c1ccccc1	none
Fc1ccc2nc(N3CCOCC3)sc2c1	STAT1 activator 137.5
CC1(C(=O)NNC(=O)C2CCCCC2)CC1(Cl)Cl (configuration not stated)	none (no result: NF-kB neuron act, APP 5UTR inh, APP 5'UTR act, Hsp70 activator, STAT1 activator)
Cc1c(-n2c(CN3C(=O)c4ccccc4C3=O)nc3ccccc3c2=O)c(=O)n(-c2ccccc2)n1C	none (no result: NF-kB neuron act)
COc1ccc(/C=N\n2nnc3ccccc32)cc1	APP 5'UTR act 191.1
CC(=O)Nc1nc2ccccc2n1CCN1CCOCC1	none
COc1ccc(CCNC(=S)N(C)C)cc1OC	none (no result: NF-kB neuron act, APP 5UTR inh, APP 5'UTR act, Hsp70 activator, STAT1 activator)
CCCCc1ccc(-c2nc(-c3ccncc3)no2)cc1	NF-kB neuron act 6.99, APP 5'UTR act 175.6
O=C(O)c1ccc2oc(SCC(=O)N3CCCCC3)nc2c1	STAT1 activator 137
COc1cccc(CNc2nc(SC)ncc2CO)c1	none
CC1(C)Cc2c(C#N)c(NCC3CCCO3)nc(-c3ccco3)c2CO1 (configuration not stated)	none
CN(c1cccc(NC(=O)c2ccc(C(C)(C)C)cc2)c1)S(C)(=O)=O	STAT1 activator 137.6
CC(C)Oc1cccc(C(=O)C2CCCN(C(=O)c3csnn3)C2)c1 (configuration not stated)	none
CCOC(=O)c1sc(NC(=O)c2ccccc2OC)nc1C	NF-kB neuron act 8, APP 5'UTR act 153, STAT1 activator 146
Cc1cc(C2(c3ccc(O)c(C)c3)C(=O)Nc3ccccc32)ccc1O	none
Cc1ccccc1NC(=S)NNC(=O)c1csc2c1CCC(C)C2 (configuration not stated)	APP 5'UTR act 180.0
COC(=O)CC(=O)CSc1nc2c(cc1C#N)CCCCC2	NF-kB neuron act 5
Cc1ccc(C(=O)Nc2c(-c3cccs3)c(=O)c3ccccc3n2C)cc1	Wee1 degr inh 9.1
c1ccc2c(c1)Cn1nnnc1-2	none
O=C(c1ccc(F)cc1)c1ccc(N2CCCC2)cc1	STAT1 activator 137.8
CC(=NCc1ccco1)c1c(C)[nH]n(-c2nc3ccccc3s2)c1=O	APP 5'UTR act 152.8
O=C(NCc1ccco1)c1cc(-c2ccccc2)on1	NF-kB neuron act 4.46, STAT1 activator 131.0
CCN(CC)S(=O)(=O)c1cccc(C(=O)N/N=C2\CC(=O)CC(C)(C)C2)c1	Wee1 degr inh 9.5
O=C(NCC1CCCO1)C1CCCN1C(=O)Nc1ccc(Cl)c(Cl)c1 (configuration not stated)	none
N/C(=N\N=C\c1ccc([N+](=O)[O-])cc1)c1nonc1N	none (no result: NF-kB neuron act, APP 5UTR inh, APP 5'UTR act, Hsp70 activator, STAT1 activator)
Brc1cccc(-c2nnc(-c3ccccc3)o2)c1	STAT1 activator 132
COCCn1c(C)cc(C(=O)CSc2nc3ccccc3s2)c1C	APP 5'UTR act 203.5
C/C(=N\NC(=O)C1CCCN(S(=O)(=O)c2ccccc2)C1)c1ccccn1 (configuration not stated)	APP 5UTR inh 46.4
COc1n[nH]c(C(=O)NCc2ccccc2)c1[N+](=O)[O-]	none
CC(CCc1ccccc1)NC(=O)CSc1nnnn1C (configuration not stated)	none
Cc1ccc(NC(=S)N/N=C/c2c(Cl)cccc2Cl)c(C)c1	APP 5UTR inh 95.4
CCCCOC(=O)Nc1ccc(C(N)=O)cc1	none
CC(C)(C)SCCNC(=O)c1ccccc1	STAT1 activator 139 (no result: APP 5UTR inh, APP 5'UTR act)
O=C(Nc1ccccc1)Nc1csc2ccccc12	Wee1 degr inh 10.0 (no result: NF-kB neuron act, APP 5UTR inh, APP 5'UTR act, Hsp70 activator, STAT1 activator)
COc1ccc(N(CC(=O)NCCc2ccc(Cl)cc2)S(=O)(=O)c2c(C)[nH]c(=O)[nH]c2=O)cc1	none
COc1ccccc1NC(=O)Cn1nnc(-c2ccccc2NS(=O)(=O)c2ccccc2)n1	none
COc1ccc(CCNc2nc(-c3ccncc3)cs2)cc1OC	none (no result: NF-kB neuron act, APP 5UTR inh, APP 5'UTR act, Hsp70 activator, STAT1 activator)
CC(C)(C)OC(=O)N/N=C/c1cccc([N+](=O)[O-])c1	NF-kB neuron act 3.9, STAT1 activator 130
N/C(=N\OC(=O)/C=C/c1ccccc1Cl)c1ccccn1	NF-kB neuron act 4.1
COc1ccc(CNC(=O)CSc2ccsc2[N+](=O)[O-])cc1	none
CCC(C)(C)NC(=O)Cc1ccc(F)cc1	none
CN(C)c1ccnc2sc3c(NCC(O)CO)ncnc3c12 (configuration not stated)	none
C(=N\Nc1nc(-c2ccccc2)cs1)/c1ccncc1	STAT1 activator 149.2
O=C(NCc1ccco1)c1cc([N+](=O)[O-])cc([N+](=O)[O-])c1	none
O=C(N/N=C/c1ccccc1Cl)c1cccc(F)c1	STAT1 activator 148.5
O=C(/C=C/c1ccccc1)N/C(=C/c1ccccc1)C(=O)Nc1cccc(C(=O)O)c1	none
Cn1nc(C(C)(C)C)c(NC(=O)c2cccs2)c1C(C)(C)C	none (no result: NF-kB neuron act, APP 5UTR inh, APP 5'UTR act, Hsp70 activator, STAT1 activator)
COc1ccc(-c2cc(O)cc(O)c2)cc1	NF-kB neuron act 3.8
O=C1NC2(CCCCC2)C(=O)N1/N=C/c1ccc(O)cc1O	none
Cc1ccc(OCC(=O)N2CCCCCC2)c(C)c1	none
C(=C\c1ccco1)/c1ccc2ccccc2n1	none (no result: NF-kB neuron act, APP 5UTR inh, APP 5'UTR act, Hsp70 activator, STAT1 activator)
Cc1ccc(-c2nn(-c3ccccc3)cc2C(N)=O)o1	none
S=C(Nc1ccc2nc(-c3ccccn3)c(-c3ccccn3)nc2c1)N1CCCCC1	none
N#CCC(=O)N/N=C/c1cn(Cc2ccc(Cl)cc2Cl)c2ccccc12	none (no result: NF-kB neuron act, APP 5UTR inh, APP 5'UTR act, Hsp70 activator, STAT1 activator)
CN(C)S(=O)(=O)c1cccc(NC(=O)c2ccc(Sc3nncn3C)c([N+](=O)[O-])c2)c1	none
COC(=O)/C(C#N)=C1/C=Cc2ccccc2N1	STAT1 activator 130
Cc1ccnc(NC(=O)/C=C/c2ccccc2[N+](=O)[O-])c1	NF-kB neuron act 7.7, APP 5'UTR act 142
